Data: PubChem BioAssay (NCI)
The panel holds about 79,000 compounds, 15% with a hit somewhere; the sample as a whole holds those more often. Values without a mark were called inactive. Calls of active or inactive are those of the source. Rule as the data show it: active = growth inhibition above about 70%; inactive = the rest. Where a SMILES comes first, the peptide text is derived from it. The star is where a group is joined. Boc = CC(C)(C)OC(=O)*; OBn = c1ccc(CO*)cc1

Assay: NCI Yeast Anticancer Drug Screen. Data for the rad50 strain (AID 155);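 also: 0% = growth of vehicle-only cultures of the same strain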
Conditions: S. cerevisiae rad50 strain growth inhibition; at 50.0 µM; hits give high values
In short: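 Relative growth inhibition (compound vs vehicle) was measured in yeast with a defined repair-gene alteration.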
`CCC[N+](CCC)=c1ccc2nc3c(C)cc(N(CC)CC)cc3sc-2c1` showed a growth inhibition of -60.6%. In the case of `O=C(O)CCN1CCSC1=O`, the growth inhibition is reported as 7.15%. `COC(=O)c1ccc(/C=C/c2cc(O)ccc2O)cc1` gave a growth inhibition of 16.5%. With `OC1(c2ccccc2)CCCN(Cc2ccccc2)C1` (stereo not given) the growth inhibition was 3.75%. `CC1CCCC2(CC[N+](C)(CCC[N+](C)(C)C)CC2)C1` (stereo not given) gave a growth inhibition of -9.5%.

Assay: NCI Yeast Anticancer Drug Screen. Data for the mec2-1 strain (AID 157)
Conditions: S. cerevisiae mec2-1 strain, at 50.0 µM, hits give high values
In short: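 Vehicle-treated cultures served as reference for growth inhibition of compound-exposed mec2-1 yeast.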
Compound `CCCCCCCCCCCCSSC(=S)OC(C)C` has a growth inhibition of 37.7%. For `CN1CCCN(C)CCCN(C)CCCN(C)CCC1`, the growth inhibition was -2.45%. Work on `CC(C)CC(NC(=O)OC(C)(C)C)C(=O)NC(CC(=O)OCc1ccccc1)C(=O)OCc1ccccc1` (stereo not drawn) (Boc-Leu-Asp(OBn)-OBn; configuration not given here) yielded a growth inhibition of -7.25%. In the case of `CCOc1ccc(OCC)c(NC(=O)OC(C)C)c1`, the growth inhibition is reported as -3.25%. Work on `O=Cc1ccc(N2OC(c3ccc([N+](=O)[O-])cc3)C(c3ccc([N+](=O)[O-])cc3)C2c2ccc([N+](=O)[O-])cc2)cc1` (stereo not given) yielded a growth inhibition of -1.75%. `CC(=O)OC(C)(C)c1ccc2c(c1)C(=O)C[C@@H]1[C@](C)(C#N)CCC[C@]21C` gave a growth inhibition of 0.3%. `O=c1c(-c2ccccc2)c(O)on1/C=C1/C=CC=N1` gave a growth inhibition of -25.2%. Work on `CCOC(=O)NCC(=O)NCC(=O)NCC(N)=O` yielded a growth inhibition of -19.2%. Compound `NCCN(CCN)/[N+]([O-])=N/O` has a growth inhibition of -0.2%. For `O=S(=O)(Nc1cccc(C(F)(F)F)c1)c1ccc(F)cc1`, the growth inhibition was 9.5%. Work on `CC(O)(CNS(=O)(=O)c1ccccc1)c1ccccc1` (stereo not given) yielded a growth inhibition of 8.8%. `COC(=O)C1C2C=CC(C2)C1C(=O)OC` (stereo not given) showed a growth inhibition of 36.5%. Work on `O=C1OC(=O)C(c2ccccc2)=C1c1ccccc1` yielded a growth inhibition of 5%. `c1ccc2c(c1)NC1C3(CCC4CCCCC241)SCCS3` (stereo not given) gave a growth inhibition of 2.3%. `Cc1cc(C)c(NC(=O)c2c(Cl)c(Cl)c(Cl)c(Cl)c2C(=O)O)c(C)c1` showed a growth inhibition of -4.45%. For `CCN(Cc1ccc(C(=O)OC)cc1)c1cccc(NC(C)=O)c1`, the growth inhibition was 6.7%. With `c1ccc(-c2cccc(-c3cccc(-c4ccccc4)c3)c2)cc1` the growth inhibition was 0.6%. In the case of `Cc1cc(C)c(N=Nc2cc(C)c(N)cc2N)c(S(=O)(=O)O)c1`, the growth inhibition is reported as -1.35%. Compound `CNNCCCC(=O)NC(C)C` has a growth inhibition of 6.65%. `COc1c2ccoc2nc2c(O)c3c(c(CC=C(C)C)c12)OCO3` showed a growth inhibition of -7%. Compound `N#CC(C#N)=CNc1ccccc1` has a growth inhibition of -8.95%. `Cc1nccn1C(C)c1ccccc1` (stereo not given) gave a growth inhibition of -19.9%. In the case of `CC1=NNC(=O)C1(C)C`, the growth inhibition is reported as 0.7%. Compound `CCOC(=O)NC(C)(C)CN(CCO)C(=O)OCC` has a growth inhibition of -3.4%. With `CCCC1(CCC)CNC(=O)NC1` the growth inhibition was -3.9%. Compound `CCCCOC(=O)c1cccc(C(=O)OCCCC)n1` has a growth inhibition of -18.9%. `CC(C)NC(=O)OCCN=c1c2ccccc2ccc2ccccc12` gave a growth inhibition of 49.8%. `C(=C\c1ccc(/C=C/c2ccccc2)nn1)/c1ccccc1` showed a growth inhibition of -3.1%. For `COc1ccc(/C=C/C(=O)c2sc(N)nc2C)cc1`, the growth inhibition was -5.55%. With `CC(=O)NCc1cccc[n+]1[O-]` the growth inhibition was -12%. For `C[C@@H]1CC[C@@H](C)[C@](C)(CCc2ccoc2)C/C=C\C=C/1C(=O)O`, the growth inhibition was 85.8% (active). `Cc1ccccc1C(c1ccccc1)C(CO)CO` (stereo not given) gave a growth inhibition of 0.15%. Compound `CCN(CC)c1cccc(C(=O)OCCNCC(C)C)c1` has a growth inhibition of 0.85%. `CC(=O)NCCSSCCCCS(=O)O` gave a growth inhibition of -20.1%. In the case of `CC(C)C1=CC23CCC4C(C)(C(=O)O)CCCC4(C)C2CC1C1C(=O)N(c2ccccc2)C(=O)C13` (stereo not given), the growth inhibition is reported as -3.9%. In the case of `CCC[N+](CCC)=c1ccc2nc3c(C)cc(N(CC)CC)cc3sc-2c1`, the growth inhibition is reported as -6.45%. `O=C(O)CCN1CCSC1=O` gave a growth inhibition of 12.6%. With `COC(=O)c1ccc(/C=C/c2cc(O)ccc2O)cc1` the growth inhibition was 25.8%. Work on `OC1(c2ccccc2)CCCN(Cc2ccccc2)C1` (stereo not given) yielded a growth inhibition of 7%. For `CC1CCCC2(CC[N+](C)(CCC[N+](C)(C)C)CC2)C1` (stereo not given), the growth inhibition was -7.95%.

Assay: NCI Yeast Anticancer Drug Screen. Data for the sgs1 mgt1 strain (AID 161);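 also: 0% = growth of cultures given vehicle only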
Conditions: S. cerevisiae sgs1 mgt1 strain, at 50.0 µM, hits give high values
In short: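 Genetically altered yeast, compound exposure, growth inhibition relative to vehicle.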
In the case of `CCCCCCCCCCCCSSC(=S)OC(C)C`, the growth inhibition is reported as 45.5%. `CN1CCCN(C)CCCN(C)CCCN(C)CCC1` gave a growth inhibition of 7.6%. In the case of `CC(C)CC(NC(=O)OC(C)(C)C)C(=O)NC(CC(=O)OCc1ccccc1)C(=O)OCc1ccccc1` (stereo not drawn) (Boc-Leu-Asp(OBn)-OBn; configuration not given here), the growth inhibition is reported as 15.5%. Work on `CCOc1ccc(OCC)c(NC(=O)OC(C)C)c1` yielded a growth inhibition of 20.3%. `O=Cc1ccc(N2OC(c3ccc([N+](=O)[O-])cc3)C(c3ccc([N+](=O)[O-])cc3)C2c2ccc([N+](=O)[O-])cc2)cc1` (stereo not given) showed a growth inhibition of 14.7%. In the case of `CC(=O)OC(C)(C)c1ccc2c(c1)C(=O)C[C@@H]1[C@](C)(C#N)CCC[C@]21C`, the growth inhibition is reported as -2.75%. Compound `O=c1c(-c2ccccc2)c(O)on1/C=C1/C=CC=N1` has a growth inhibition of 3.5%. With `CCOC(=O)NCC(=O)NCC(=O)NCC(N)=O` the growth inhibition was -12.9%. For `NCCN(CCN)/[N+]([O-])=N/O`, the growth inhibition was 6.3%. For `O=S(=O)(Nc1cccc(C(F)(F)F)c1)c1ccc(F)cc1`, the growth inhibition was 11%. In the case of `CC(O)(CNS(=O)(=O)c1ccccc1)c1ccccc1` (stereo not given), the growth inhibition is reported as 0.6%. For `COC(=O)C1C2C=CC(C2)C1C(=O)OC` (stereo not given), the growth inhibition was -10.8%. For `O=C1OC(=O)C(c2ccccc2)=C1c1ccccc1`, the growth inhibition was 9.55%. Compound `c1ccc2c(c1)NC1C3(CCC4CCCCC241)SCCS3` (stereo not given) has a growth inhibition of 6.8%. With `Cc1cc(C)c(NC(=O)c2c(Cl)c(Cl)c(Cl)c(Cl)c2C(=O)O)c(C)c1` the growth inhibition was 0.05%. In the case of `CCN(Cc1ccc(C(=O)OC)cc1)c1cccc(NC(C)=O)c1`, the growth inhibition is reported as 29.9%. `c1ccc(-c2cccc(-c3cccc(-c4ccccc4)c3)c2)cc1` gave a growth inhibition of 7.5%. `Cc1cc(C)c(N=Nc2cc(C)c(N)cc2N)c(S(=O)(=O)O)c1` gave a growth inhibition of -2.1%. In the case of `CNNCCCC(=O)NC(C)C`, the growth inhibition is reported as 9.25%. `COc1c2ccoc2nc2c(O)c3c(c(CC=C(C)C)c12)OCO3` showed a growth inhibition of -4.7%. `N#CC(C#N)=CNc1ccccc1` gave a growth inhibition of 7.5%. Work on `Cc1nccn1C(C)c1ccccc1` (stereo not given) yielded a growth inhibition of -16.2%. With `CC1=NNC(=O)C1(C)C` the growth inhibition was -20.6%. In the case of `CCOC(=O)NC(C)(C)CN(CCO)C(=O)OCC`, the growth inhibition is reported as 1.4%. With `CCCC1(CCC)CNC(=O)NC1` the growth inhibition was -5.1%. For `CCCCOC(=O)c1cccc(C(=O)OCCCC)n1`, the growth inhibition was -14.1%. In the case of `CC(C)NC(=O)OCCN=c1c2ccccc2ccc2ccccc12`, the growth inhibition is reported as 65.9%. `C(=C\c1ccc(/C=C/c2ccccc2)nn1)/c1ccccc1` gave a growth inhibition of -1.65%. In the case of `COc1ccc(/C=C/C(=O)c2sc(N)nc2C)cc1`, the growth inhibition is reported as -0.4%. `CC(=O)NCc1cccc[n+]1[O-]` showed a growth inhibition of -3.8%. In the case of `C[C@@H]1CC[C@@H](C)[C@](C)(CCc2ccoc2)C/C=C\C=C/1C(=O)O`, the growth inhibition is reported as 73.8% (active). Work on `Cc1ccccc1C(c1ccccc1)C(CO)CO` (stereo not given) yielded a growth inhibition of 2.9%. `CCN(CC)c1cccc(C(=O)OCCNCC(C)C)c1` gave a growth inhibition of 5.05%. For `CC(=O)NCCSSCCCCS(=O)O`, the growth inhibition was 7.85%. In the case of `CC(C)C1=CC23CCC4C(C)(C(=O)O)CCCC4(C)C2CC1C1C(=O)N(c2ccccc2)C(=O)C13` (stereo not given), the growth inhibition is reported as 1.55%. In the case of `CCC[N+](CCC)=c1ccc2nc3c(C)cc(N(CC)CC)cc3sc-2c1`, the growth inhibition is reported as -20.6%. For `O=C(O)CCN1CCSC1=O`, the growth inhibition was -4.3%. In the case of `COC(=O)c1ccc(/C=C/c2cc(O)ccc2O)cc1`, the growth inhibition is reported as 56.6%. Compound `OC1(c2ccccc2)CCCN(Cc2ccccc2)C1` (stereo not given) has a growth inhibition of 6.6%. Work on `CC1CCCC2(CC[N+](C)(CCC[N+](C)(C)C)CC2)C1` (stereo not given) yielded a growth inhibition of -16.2%.
